In PubChem BioAssay (NCATS):
Results filed as inconclusive are left out. Active and inactive are the calls of the source. Calls follow the shape of the dose curve; as a rule, active = well fitted cell-killing curve with a large enough effect; inconclusive = small, poorly fitted or top-dose-only effect; inactive = no such curve, though single readings can be large or run the other way.

experiment: qHTS of pediatric cancer cell lines to identify multiple opportunities for drug repurposing: Primary screen for A673 cells (AID 1347092); conditions: A673 Ewing sarcoma viability, CellTiter-Glo ATP luminescence, 48 h; series mostly up to 46 µM; activity change, negative = cytotoxic: at the top concentration; also: nearly all actives have a fitted effect of over 45% in size
Text: Drug repurposing or repositioning has been offered as a strategy for drug development in oncology programs. This approach has special potential for childhood cancers and other rare or orphan diseases, where the expected return on new drug development has been a disincentive to pharmaceuticals. […] In this project we exploit the poly-pharmacology of drugs to discover new indications via phenotypic screening of a panel of 19 well-characterized cell lines derived from solid tumors seen in children and adolescents. The goal is to identify approved drugs with previously unrecognized anticancer properties that has the potential to reveal new mechanisms and biological processes involved in carcinogenesis or drug resistance. We employed a titration-based paradigm (quantitative high-throughput screening or qHTS), where all compounds were tested at multiple concentrations for their effect on cell viability. Concentration-response curves (CRCs) were derived directly from the primary screen, and both potency and efficacy values were used to identify compounds with robust bioactivity profiles. We screened the NIH Chemical Genomics Center (NCGC) Pharmaceutical Collection (NPC) and Mechanism Interrogation Plate (MIPE) small molecule collections of approved and investigational compounds against these cell lines; and measured metabolically active cells after 48 hours of compound treatment as a proxy for cell viability. […] Assay Submitter: Nathalia J. Martinez, National Center for Advancing Translational Sciences, National Institutes of Health, Rockville, MD, USA; email: natalia.martinez@nih.gov. Shen, M et al. Quantitative high-throughput phenotypic screening of pediatric cancer cell lines identifies multiple opportunities for drug repurposing. Oncotarget 2017 Dec 19;9(4):4758-4772. PMID 29435139.
The cells were obtained from University of North Carolina (UNC), Pediatric Preclinical Testing Program (PPT), and Coriell Institute (CI). qHTS cell viability assay: Cells were assayed in growth media at a density of 500-1,000 cells/well. Five microliters of cells were dispensed into 1,536-well, white, solid-bottom, TC-treated plates (Greiner Bio One) using a multidrop dispenser and incubated at 37 degrees C, 5% CO2, under a humidified atmosphere for 5 hours. Twenty-three nanoliters of compounds and controls (neutral control DMSO or positive control bortezomib at final concentration of 2.3 uM) were subsequently transferred by Kalypsys pintool. For primary screens, the MIPE collection was tested at 11-point dilutions (final concentrations range from 0.78 nM to 46 µM) and the NPC collection at 8-point dilutions (final concentrations range from 0.59 nM to 46 µM). Compounds tested in follow-up screens were assayed at 11-point dilutions. Cells were incubated for 48 hours, followed by addition of 3 uL of CellTiter-Glo (Promega). After a 15min incubation at room temperature, samples were analyzed for luminescence intensity using a ViewLux High-throughput CCD imager equipped with clear filters.
% is scaled to controls: 0 for no effect and ±100 for the full control effect; potency is read from the fitted curve at half-maximal effect.

SMILES	activity change, negative = cytotoxic	Potency
CC(C)(C)OC(=O)c1ncn2c1[C@@H]1CCCN1C(=O)c1c(Br)cccc1-2	1.77% (inactive)	
CCC(OC(C)=O)C(CC(C)NC)(c1ccccc1)c1ccccc1 (stereo not given)		27.6 µM (active)
CC(CC(C(N)=O)(c1ccccc1)c1ccccc1)N(C)C (stereo not given)	-0.0775% (inactive)	
C[C@]12CC[C@H]3[C@@H](CC=C4C[C@@H](O)CC[C@@]43C)[C@@H]1CC[C@@H]2O	7.4% (inactive)	
COc1ccc2[nH]cc(CCN(C(C)C)C(C)C)c2c1	-16.4% [at 92.7 µM] (inactive)	
ClCCCN1CCN(c2cccc(Cl)c2)CC1	-3.55% (inactive)	
CN(C)C(=O)Oc1cc(OC(=O)N(C)C)cc(C(O)CNC(C)(C)C)c1 (stereo not given)	-12.5% (inactive)	
CCC1(CC)C(=O)NC(=O)NC1=O	-16.5% (inactive)	
O=C(CBr)Nc1ccc(Cl)cc1C(=O)c1ccccc1F	-8.82% (inactive)	
c1ccc2c(c1)Sc1ccccc1N2CC1CN2CCC1CC2 (stereo not given)		13.3 µM (active)
Cc1ccc([N+](=O)[O-])[c]2c1[O][Hg]2		0.0531 µM (active)
CCOC(=O)c1ncn2c1CN(C)C(=O)c1c(I)cccc1-2	-3.27% (inactive)	
COP(=S)(OC)Oc1ccc(S(N)(=O)=O)cc1	5.34% (inactive)	
CN(C)CCc1c[nH]c2ccccc12	-22.3% [at 155 µM] (inactive)	
COC(=O)C1=CCCN(C)C1		inactive
COc1ccc(OC)c(CC(C)N)c1 (stereo not given)	-19.3% [at 92.7 µM] (inactive)	
C[C@]12CC[C@H]3[C@@H](CCC4=CC(=O)CC[C@@]43C)[C@@H]1CC[C@@H]2C(=O)O	6.11% (inactive)	
CN1CCc2cc(Cl)c(O)cc2[C@H]2c3ccccc3CC[C@@H]21	-18.6% (inactive)	
O=C(CCCCl)c1ccc(F)cc1	-16% (inactive)	
COc1cc(C[C@@H](C)N)c(OC)cc1Br	-21.8% [at 92.7 µM] (inactive)	

SMILES	activity change, negative = cytotoxic	Potency
COc1cc(N)c(Cl)cc1C(=O)NC1CN2CCC1CC2 (stereo not given)	-1.93% (inactive)	
O=C(NC(=O)c1c(F)cccc1F)Nc1cc(Cl)c(OC(F)(F)C(F)C(F)(F)F)cc1Cl (stereo not given)	-21.7% (inactive)	
CC1COC2(c3ccccc3Cl)c3cc(Cl)ccc3NC(=O)CN12 (stereo not given)	6.4% (inactive)	
CCN(Cc1ccc(Cl)nc1)/C(=C/[N+](=O)[O-])NC	2.09% (inactive)	
COP(=O)(OC)OC=C(Cl)Cl	0.0288% (inactive)	
OC(c1ccccc1)(c1ccccc1)C1CCNCC1	-8.83% (inactive)	
NC1(c2ccccc2)CCCCC1		30.3 µM (active)
O=C1CN2CCOC2(c2ccccc2Cl)c2cc(Cl)ccc2N1 (stereo not given)	6.43% (inactive)	
ClC1=C(Cl)C2(Cl)C(CBr)CC1(Cl)C2(Cl)Cl (stereo not given)	4.93% (inactive)	
CC(C)=C[C@@H]1[C@@H](C(=O)OCc2coc(Cc3ccccc3)c2)C1(C)C	-25.1% (inactive)	
NC(=O)OCCCc1ccccc1	-0.0954% (inactive)	
COc1cc(CC#N)cc(OC)c1OC	0.294% (inactive)	
Cc1nnc2n1-c1sc(CCC(=O)N3CCOCC3)cc1C(c1ccccc1Cl)=NC2	13.1% (inactive)	
CCC1(c2ccccc2)CCC(=O)NC1=O (stereo not given)	2.39% (inactive)	
CCN(CC)C(C)C(=O)c1ccccc1 (stereo not given)	7.83% (inactive)	
Cc1c(Cl)c(=O)oc2cc(OP(=O)(OCCCl)OCCCl)ccc12	-5.99% (inactive)	
c1ccc2nc(N3CCNCC3)ccc2c1	-23.1% (inactive)	
C[C@@H]1CN(C2CCC(C#N)(c3ccc(F)cc3)CC2)CC[C@]1(C(=O)O)c1ccccc1 (stereo not given in full)	-2.01% (inactive)	
O=c1[nH]c2cc(Cl)ccc2n1C1CCNCC1	1.01% (inactive)	
C=CC[C@]1(O)CC[C@H]2[C@@H]3CCC4=CC(=O)CCC4=C3C=C[C@@]21C	-17.9% (inactive)	
